Only some compounds are listed: those with a hit (about 7% of all), similar ones and a draw of the others.
JMJD2A Tudor: blocks the human JMJD2A Tudor domain; AlphaScreen JMJD2A-Tudor / H3K4me3 peptide binding; Potency, µM (titrated, usually from 114 µM), most hits filed as inhibitors; hit rate 4.4% among 390,000; AID 504339; also: nearly all actives have a fitted effect of over 50% in size
PLK1 PBD block: PLK1 (human) polo-box domain binding inhibition; P53350; Plk1 PBD binding of FITC phosphopeptide, fluorescence polarization; Potency, µM, usual class: inhibitors; hit rate 2.8% among 360,000; AID 720504; also: series mostly up to about 57 µM; nearly all actives have a fitted effect of over 65% in size
HP1b chromo inh: HP1-beta chromodomain-methylated histone interaction inhibition. AlphaScreen HP1-beta / biotin-H3K9me3 peptide binding. Potency, µM (series often up to 114 µM), usual class: inhibitors. hit rate 0.56% among 390,000. AID 540317; also: nearly all actives have a fitted effect of over 70% in size
Target sequence (P83916 whole entry, looked up): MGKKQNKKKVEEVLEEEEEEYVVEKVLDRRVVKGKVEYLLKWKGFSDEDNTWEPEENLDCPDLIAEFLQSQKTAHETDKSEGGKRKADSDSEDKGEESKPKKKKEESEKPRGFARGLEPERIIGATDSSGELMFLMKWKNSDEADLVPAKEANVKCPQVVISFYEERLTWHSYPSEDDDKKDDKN
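AlphaScreen: HP1-beta (50 nM) preformed 30 min with biotin-H3(1-18)K9me3 peptide (50 nM) in PBS pH 7.4, 0.01% Tween-20. Compound added for 30 min at RT, then streptavidin donor/nickel chelate acceptor beads (10 ug/mL) for 30 min.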
PI5P4Ka inh: blocks human PI5P4K alpha kinase activity. PI5P4Kalpha enzyme, ADP-Glo luminescence, 60 min; stronger effect = lower value. max response, %. hit rate 1.2% among 330,000; active = max response of -50% or lower; inconclusive = between -30% and -50%; inactive = -30% or higher; also: value at the top dose of about 77 µM
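Human PI5P4Kalpha with substrate in 0.038 M HEPES pH 7.4, 0.28 mM EGTA, 0.1% CHAPS, 5% DMSO; reaction started with 5 microM ATP (final), 60 min at room temperature. ADP formed read by ADP-Glo luminescence.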
BAZ2B block: inhibitors of human BAZ2B bromodomain. Q9UIF8. AlphaScreen BAZ2B-H3K14Ac peptide displacement. Potency, µM (highest dose often 114 µM), hits mostly inhibitors. hit rate 4.4% among 360,000; also: nearly all actives have a fitted effect of over 60% in size
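Compounds, titrated to a top concentration of 110 uM, were incubated 30 min at room temperature with preformed BAZ2B/acetyl-K14 H3 peptide complex (50 nM each). Proximity signal was measured by AlphaScreen after 20 min with beads.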
KAT2A inh: blocks human GCN5L2 histone acetyltransferase; Q92830; GCN5L2 HAT assay, ThioGlo1 CoA-SH fluorescence; Potency, µM (top dose mostly 58.9 µM), most hits filed as inhibitors; hit rate 0.21% among 390,000; AID 504327
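qHTS, 1536-well. 20nM enzyme, pH 7.5 HEPES/EDTA/Tween-20 buffer; 15 min compound preinc., RT. Start: 75uM H3(1-25), 70uM AcCoA, 50uM ThioGlo1. Read Ex340/Em540 at t=0 (autofluorescence flag) and t=20 min.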
A number is an active result; . = inactive; ? = inconclusive; / = no result shown; [ ] = another dose, or the depositor's remark. Unless noted, calls follow the shape of the dose curve; as a rule, active = well fitted curve in the direction sought with a large enough effect; inconclusive = small, poorly fitted or top-dose-only effect, or another doubt; inactive = no such curve, though single readings can be large; an effect the other way counts as inactive or inconclusive.

SMILES	JMJD2A Tudor	PLK1 PBD block	HP1b chromo inh	PI5P4Ka inh	BAZ2B block	KAT2A inh
c1ccc(CNCCN2CCNCC2)nc1	?	.	.	/	15.8µM	.
CCOC(=O)C1CCCN(CC(=O)c2ccc(F)cc2)C1 (stereo not drawn)	3.5µM	.	?	.	20µM	.
N#CC1=C(N)C(C#N)(C#N)[C@H](c2c(F)cccc2F)[C@H]2CC3(CC=C12)OCCO3	.	.	.	/	.	.
CN(CCCCCCN(C)Cc1ccccc1O)Cc1ccccc1O	20µM	.	?	.	50µM	?
Cc1ccc(NC(=O)CN2CCCC2)cc1Br	56µM	.	.	.	?	.
Cc1cnc(CNc2cc(-c3ccc(C(=O)N(C)C)cc3)ncn2)cn1	/	/	/	/	/	.
COc1ccc(C(Nc2cc(C)ccn2)c2ccc3ccc(C)nc3c2O)cc1 (stereo not drawn)	?	15µM	.	.	.	.
C/C(=N/NC(=O)c1ccccn1)c1ccc(O)cc1	?	.	.	.	50µM	.
CN(C)c1ccc(N=Nc2ccccc2C(=O)OCC(=O)N2CCCC2)cc1	56.2µM	.	?	.	39.8µM	.
Cn1c(N)c(N=O)c(=O)n(C)c1=S	.	.	.	.	/	/
CN(C)C(=O)CCc1ccc2c3c([nH]c2c1)[C@]1(CCc2ccccc2)[C@@H](C(=O)N2CCCCC2)C[C@H](CC(=O)NCc2cccc(C(F)(F)F)c2)C(=O)N1CC3	?	26.7µM	.	?	/	.
O=C1c2ccccc2NC(c2cccc(F)c2)N1Cc1ccco1 (stereo not drawn)	.	.	.	/	56.2µM	.
CC(=O)Nc1cccc(C(=O)O)n1	?	.	.	.	22µM	.
CCOC(=O)c1c(-c2ccc(C)cc2)csc1/N=C/N(C)C	?	27µM	.	.	.	.
COc1ccc(OC)c(CNc2sc3c(c2C(=O)Nc2cc(OC)ccc2OC)CCCC3)c1	?	/	.	/	22.4µM	.
Cc1ccc2c(c1)N(C)/C(=C/c1cccc[n+]1C)S2	?	.	.	.	?	.
O=C(CC12CC3CC(CC(C3)C1)C2)NC(=S)NCc1ccco1	.	.	.	.	.	.
Cc1ccc(S(=O)(=O)N2C[C@H]3N(C(=O)OC(C)C)N(C(=O)OC(C)C)C[C@H](OC(=O)NCC4CCCCC4)[C@@]3(O)C2)cc1	/	.	/	.	/	/
CC(C)C(=O)Nc1cccc(N2CCN(CCCN3C(=O)C4CCCCN4C3=O)CC2)c1 (stereo not drawn)	79µM	.	.	.	/	/
COC(=O)c1cc(S(=O)(=O)N(C)Cc2ccco2)c[nH]1	.	.	.	.	.	.
c1ccc(-c2ccc(OCCOCCn3cncn3)cc2)cc1	32µM	.	?	.	50µM	.
Cc1cc(C)n(/N=C/c2ccccc2O)c(=O)c1	?	.	.	.	50.1µM	.
N#Cc1ccc(C(=O)Nc2cc(S(=O)(=O)N3CCOCC3)ccc2N2CCCC2)cc1	.	.	.	.	/	.
CCCN1CCN(C(=O)C2CCN(c3ncnc4c3nc3n4CCCCC3)CC2)CC1	.	.	.	.	.	.
Cc1ccc(C(=O)c2sc3c(c2N)c(=O)[nH]c(=O)n3CCc2ccccc2)cc1	.	.	.	.	.	.
SMILES	JMJD2A Tudor	PLK1 PBD block	HP1b chromo inh	PI5P4Ka inh	BAZ2B block	KAT2A inh
Fc1cccc(Cl)c1C1Nc2cccc3cccc(c23)N1	?	.	.	.	32µM	.
O=C(N/N=C/c1ccccc1O)C(=O)Nc1ccccn1	?	.	.	.	?	.
O=C(c1ccc2c(c1)OCO2)N1CCN(c2ccccn2)CC1	.	21µM	?	.	.	.
O=C(NCc1ccccc1Cl)C1CCN(S(=O)(=O)c2cccs2)CC1	.	.	.	.	.	.
Cc1[nH]c(-c2ccccn2)nc(=S)c1Cl	.	30µM	.	.	.	.
O=C1C(Cl)=C(Nc2ccc(O)cc2)C(=O)c2ccccc21	?	.	?	.	?	.
O=C(CN1C(=O)S/C(=C\c2ccc(-c3cc(C(=O)O)ccc3Cl)o2)C1=O)Nc1ccc2c(c1)OCO2	/	/	/	/	8.91µM	?
O=C(N/N=C/c1ccc(O)c(O)c1O)/C(=C/c1ccc([N+](=O)[O-])cc1)NC(=O)c1ccccc1	32µM	9.5µM	25µM	-86	?	.
CCCC[C@H]1COCCS(=O)(=O)N1Cc1cccc([N+](=O)[O-])c1	.	.	.	.	.	.
CC(C)OCCCNCC(O)c1ccccc1 (stereo not drawn)	20µM	.	?	.	79.4µM	.
O=C(OCC(=O)N1N=C(c2ccc(Cl)cc2)CC1c1ccco1)c1ccco1 (stereo not drawn)	.	.	.	.	.	.
CC(C)OCCCNC(=O)C(=O)Nc1ccc2nc3n(c(=O)c2c1)CCCCC3	.	/	.	/	.	.
CN(C)c1ccc(C2CNC(c3ccc(Cl)c([N+](=O)[O-])c3)c3[nH]c4ccccc4c32)cc1 (stereo not drawn)	35µM	.	?	.	10µM	.
CS(=O)(=O)c1ccccc1-c1nnc(NC(=O)c2ccco2)o1	20µM	.	.	.	50µM	.
Cc1ccc(C(=O)COC(=O)c2cn3ccccc3n2)cc1	.	.	.	.	.	.
O=C1/C(=N\S(=O)(=O)c2cccs2)C([n+]2ccccc2)=C([O-])c2ccccc21	.	?	.	.	?	.
CCCCNC(=O)CN1CCN(c2ncc(NC(=O)c3ccc(Cl)cc3)cc2C(=O)O)CC1	79µM	/	.	/	50µM	.
CC(C)c1cc(O)c(-c2ccccc2)c(=O)n1-c1ccc(Cl)cc1	.	.	.	.	.	.

Compound activity (PubChem)
